{"source": "PubChem BioAssay (Tox21)", "note": "Values joined by “and” are separate entries in the source; they are usually repeats but may differ in a detail not shown here. Identical values can stand only once. Inconclusive results are not listed. Where a call stands in place of a potency, no number is given. More than one record can exist for a structure, and the calls need not agree. Active and inactive are the calls of the source. Calls follow the shape of the dose curve; as a rule, active = well fitted curve in the direction sought with a large enough effect in the repeat runs; inconclusive = weak or mixed curves; inactive = no such curve, though single readings can be large; an effect the other way counts as inactive or inconclusive. Also: nearly all actives have a fitted effect of over 50% in size. Potency is read from the fitted curve at half-maximal effect.", "data": [{"target": "Cytochrome P450 2C9 (Homo sapiens) (UniProt P11712)", "sequence (P11712 whole entry, looked up)": "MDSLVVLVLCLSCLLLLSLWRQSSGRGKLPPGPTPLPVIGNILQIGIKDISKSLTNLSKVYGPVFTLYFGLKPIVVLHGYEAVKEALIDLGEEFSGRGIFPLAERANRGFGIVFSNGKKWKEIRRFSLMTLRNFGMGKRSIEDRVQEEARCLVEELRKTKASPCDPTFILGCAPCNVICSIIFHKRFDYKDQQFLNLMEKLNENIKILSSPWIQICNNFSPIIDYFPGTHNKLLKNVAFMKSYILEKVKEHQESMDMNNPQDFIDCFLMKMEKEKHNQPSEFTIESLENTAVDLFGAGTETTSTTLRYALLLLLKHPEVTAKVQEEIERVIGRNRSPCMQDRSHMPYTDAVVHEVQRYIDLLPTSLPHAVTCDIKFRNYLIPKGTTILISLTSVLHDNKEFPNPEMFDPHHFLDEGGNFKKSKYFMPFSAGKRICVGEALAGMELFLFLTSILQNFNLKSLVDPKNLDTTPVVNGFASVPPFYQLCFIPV", "assay": "Cytochrome P450 Family 2 Subfamily C Member 9 (CYP2C9) small molecule antagonists: luciferase reporter qHTS assay (AID 1671198)", "details": "P450-Glo CYP2C9 enzyme assay, luciferin luminescence; series mostly up to 115 µM; activity change, negative = inhibition: at the top concentration", "in_short": "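CYP2C9 activity was measured with a P450-Glo proluciferin substrate. Enzyme–substrate mix was held with compound for 10 min at room temperature, then NADPH regeneration solution was added for 1 h at 37C. Luciferin product was read as luminescence.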", "values": [{"smiles": "CCCC[n+]1ccc(C)cc1", "Potency": "inactive and 22.3 µM (active)"}, {"smiles": "CCCCCCCCCCCCn1cc[n+](C)c1", "Potency": "9.01 µM (active) and inactive and 64.3 µM (active)"}, {"smiles": "Cc1cc(Cl)ccc1N", "Potency": "28.9 µM (active) and 24.6 µM (active) and 25.2 µM (active)"}, {"smiles": "COc1ccc(N)cc1", "Potency": "39.9 µM (active)"}, {"smiles": "CN(C)[C@@H]1C(=O)C(C(N)=O)=C(O)[C@@]2(O)C(=O)C3=C(O)c4c(O)cccc4[C@@](C)(O)[C@H]3[C@H](O)[C@@H]12", "Potency": "61.8 µM (active) and 39.6 µM (active)"}, {"smiles": "Nc1ccccc1", "Potency": "inactive and 40.7 µM (active)"}, {"smiles": "CCCCCCCCn1cc[n+](C)c1", "Potency": "inactive"}, {"smiles": "CCCCCCn1cc[n+](C)c1", "Potency": "inactive"}, {"smiles": "CCCC[N+]1(C)CCCC1", "Potency": "inactive"}, {"smiles": "COc1ccccc1N", "activity change, negative = inhibition": "-10.5% (inactive)"}, {"smiles": "CCCC[n+]1ccccc1", "Potency": "inactive"}, {"smiles": "C1CCC(NC2CCCCC2)CC1", "Potency": "inactive"}, {"smiles": "CCCC[n+]1ccccc1C", "Potency": "inactive"}, {"smiles": "CCC[N+]1(C)CCCC1", "Potency": "inactive"}, {"smiles": "CCCCn1cc[n+](C)c1C", "Potency": "inactive"}, {"smiles": "CCCCCC[n+]1ccccc1", "Potency": "inactive"}, {"smiles": "CCCC[n+]1cccc(C)c1", "Potency": "inactive"}, {"smiles": "CCCCCCCCCCn1cc[n+](C)c1", "Potency": "5.7 µM (active) and inactive and 32.6 µM (active)"}]}, {"target": "Cytochrome P450 1A2 (Homo sapiens) (UniProt P05177)", "sequence (P05177 whole entry, looked up)": "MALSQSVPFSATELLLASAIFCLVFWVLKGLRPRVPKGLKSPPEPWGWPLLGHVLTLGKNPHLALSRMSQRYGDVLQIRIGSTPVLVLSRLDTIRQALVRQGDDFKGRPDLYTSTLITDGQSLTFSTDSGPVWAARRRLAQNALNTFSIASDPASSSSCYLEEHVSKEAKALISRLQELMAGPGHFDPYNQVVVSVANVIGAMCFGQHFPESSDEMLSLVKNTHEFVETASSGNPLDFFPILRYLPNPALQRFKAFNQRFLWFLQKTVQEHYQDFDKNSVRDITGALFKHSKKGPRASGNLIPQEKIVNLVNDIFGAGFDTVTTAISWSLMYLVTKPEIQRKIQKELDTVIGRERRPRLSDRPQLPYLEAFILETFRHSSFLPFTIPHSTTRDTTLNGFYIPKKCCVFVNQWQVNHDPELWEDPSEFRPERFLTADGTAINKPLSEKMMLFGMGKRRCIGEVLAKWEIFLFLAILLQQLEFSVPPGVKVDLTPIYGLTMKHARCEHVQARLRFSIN", "assay": "Cytochrome P450 Family 1 Subfamily A Member 2 (CYP1A2) small molecule antagonists: luciferase reporter qHTS assay (AID 1671199)", "details": "P450-Glo CYP1A2 enzyme, luciferin luminescence, 1 h; series mostly up to 115 µM; activity change, negative = inhibition: at the top concentration", "in_short": "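Room-temperature CYP1A2 reaction with proluciferin substrate: compounds added from DMSO, 10 min preincubation, NADPH regeneration for 1 h. Luciferin detection reagent then added; luminescence recorded as RLU.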", "values": [{"smiles": "Cc1cc(Cl)ccc1OCC(=O)O", "Potency": "inactive"}, {"smiles": "CCCC[n+]1ccc(C)cc1", "Potency": "36.1 µM (active) and 35.4 µM (active) and inactive"}, {"smiles": "C[C@]12CCC(=O)C=C1CC[C@@H]1[C@@H]2CC[C@]2(C)C(=O)CC[C@@H]12", "Potency": "inactive"}, {"smiles": "Cc1cc(Cl)ccc1N", "Potency": "11.5 µM (active) and 9.8 µM (active) and 7.96 µM (active)"}, {"smiles": "O=C(O)COc1ccc(Cl)cc1Cl", "Potency": "31.6 µM (active) and inactive"}, {"smiles": "COc1ccc(N)cc1", "activity change, negative = inhibition": "-18% (inactive)"}, {"smiles": "CN(C)[C@@H]1C(=O)C(C(N)=O)=C(O)[C@@]2(O)C(=O)C3=C(O)c4c(O)cccc4[C@@](C)(O)[C@H]3[C@H](O)[C@@H]12", "Potency": "inactive"}, {"smiles": "Nc1ccccc1", "Potency": "36.3 µM (active) and inactive and 27.5 µM (active)"}, {"smiles": "CCCCCCCCn1cc[n+](C)c1", "Potency": "inactive"}, {"smiles": "CCCCCCn1cc[n+](C)c1", "Potency": "inactive"}, {"smiles": "CCCC[N+]1(C)CCCC1", "Potency": "inactive"}, {"smiles": "COc1ccccc1N", "Potency": "39.9 µM (active) and 32.3 µM (active) and 35.6 µM (active)"}, {"smiles": "CCCCCCCCCCCCCCCCn1cc[n+](C)c1", "Potency": "36.4 µM (active) and inactive and 71.2 µM (active)"}, {"smiles": "CCCC[n+]1ccccc1", "Potency": "inactive"}, {"smiles": "C1CCC(NC2CCCCC2)CC1", "Potency": "inactive"}, {"smiles": "CCCC[n+]1ccccc1C", "Potency": "inactive"}, {"smiles": "CCC[N+]1(C)CCCC1", "Potency": "inactive"}, {"smiles": "CCCCn1cc[n+](C)c1C", "Potency": "inactive and 35.9 µM (active)"}, {"smiles": "CCCCCC[n+]1ccccc1", "Potency": "inactive"}, {"smiles": "CCCC[n+]1cccc(C)c1", "Potency": "inactive"}, {"smiles": "CCCCCCCCCCn1cc[n+](C)c1", "Potency": "36 µM (active) and 32.6 µM (active)"}]}, {"target": "Voltage-gated inwardly rectifying potassium channel KCNH2 (Homo sapiens) (UniProt Q12809)", "sequence (Q12809 whole entry, looked up)": "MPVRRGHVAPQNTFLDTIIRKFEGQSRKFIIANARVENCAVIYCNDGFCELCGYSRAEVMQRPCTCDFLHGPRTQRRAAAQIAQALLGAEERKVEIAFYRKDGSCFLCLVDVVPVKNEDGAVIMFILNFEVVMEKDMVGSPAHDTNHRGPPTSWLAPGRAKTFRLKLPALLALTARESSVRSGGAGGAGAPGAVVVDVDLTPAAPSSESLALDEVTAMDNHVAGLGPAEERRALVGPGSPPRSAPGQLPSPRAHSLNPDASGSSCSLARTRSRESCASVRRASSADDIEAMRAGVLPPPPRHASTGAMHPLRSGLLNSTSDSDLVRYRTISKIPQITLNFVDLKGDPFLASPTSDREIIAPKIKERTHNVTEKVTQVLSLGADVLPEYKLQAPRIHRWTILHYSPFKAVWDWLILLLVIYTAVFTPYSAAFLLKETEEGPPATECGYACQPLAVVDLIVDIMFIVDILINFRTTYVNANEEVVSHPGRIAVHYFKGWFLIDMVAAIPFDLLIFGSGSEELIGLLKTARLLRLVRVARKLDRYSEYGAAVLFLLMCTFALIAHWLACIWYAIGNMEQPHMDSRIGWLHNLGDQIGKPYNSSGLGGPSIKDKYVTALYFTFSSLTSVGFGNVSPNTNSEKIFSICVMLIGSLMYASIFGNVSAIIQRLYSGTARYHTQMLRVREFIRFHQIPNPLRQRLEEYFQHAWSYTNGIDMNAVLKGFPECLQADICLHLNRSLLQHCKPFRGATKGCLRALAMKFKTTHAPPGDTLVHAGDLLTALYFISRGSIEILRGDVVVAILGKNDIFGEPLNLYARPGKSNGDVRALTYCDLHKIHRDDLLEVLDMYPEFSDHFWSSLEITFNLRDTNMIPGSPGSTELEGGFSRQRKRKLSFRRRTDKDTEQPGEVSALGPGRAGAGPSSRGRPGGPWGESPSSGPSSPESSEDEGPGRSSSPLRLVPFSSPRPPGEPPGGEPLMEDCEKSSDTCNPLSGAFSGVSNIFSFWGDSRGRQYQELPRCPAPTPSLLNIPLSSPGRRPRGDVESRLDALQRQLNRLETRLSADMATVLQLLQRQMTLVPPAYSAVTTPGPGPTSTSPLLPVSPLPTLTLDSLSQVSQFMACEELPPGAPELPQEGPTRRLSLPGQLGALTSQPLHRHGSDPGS", "assay": "Human Ether-a-go-go-Related Gene (hERG) channel small molecule antagonists: fluorescence cell-based qHTS assay (AID 1671200);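 as to activity change, negative = inhibition: hERG-expressing U2OS cells given a thallium stimulus after FluxOR II dye loading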", "details": "hERG-U2OS cells, FluxOR thallium flux fluorescence; series mostly up to 76.8 µM; activity change, negative = inhibition: at the top concentration", "in_short": "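Quantitative HTS in hERG-U2OS cells: thallium entry through the channel reports activity, read as continuous 480/540 nm fluorescence over 2 min after stimulus addition.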", "values": [{"smiles": "Cc1cc(Cl)ccc1OCC(=O)O", "Potency": "inactive"}, {"smiles": "COP(=O)(OC)C(O)C(Cl)(Cl)Cl", "note": "(centres undefined)", "Potency": "inactive"}, {"smiles": "CCCC[n+]1ccc(C)cc1", "Potency": "inactive"}, {"smiles": "C[C@]12CCC(=O)C=C1CC[C@@H]1[C@@H]2CC[C@]2(C)C(=O)CC[C@@H]12", "Potency": "inactive"}, {"smiles": "Cc1cc(Cl)ccc1N", "Potency": "inactive"}, {"smiles": "O=C(O)COc1ccc(Cl)cc1Cl", "Potency": "inactive"}, {"smiles": "COc1ccc(N)cc1", "Potency": "inactive"}, {"smiles": "CN(C)[C@@H]1C(=O)C(C(N)=O)=C(O)[C@@]2(O)C(=O)C3=C(O)c4c(O)cccc4[C@@](C)(O)[C@H]3[C@H](O)[C@@H]12", "Potency": "inactive"}, {"smiles": "Nc1ccccc1", "Potency": "inactive"}, {"smiles": "CCCCCCCCn1cc[n+](C)c1", "Potency": "17.3 µM (active) and 21.9 µM (active) and 22.1 µM (active)"}, {"smiles": "CCCCCCn1cc[n+](C)c1", "Potency": "inactive"}, {"smiles": "CCCC[N+]1(C)CCCC1", "Potency": "inactive"}, {"smiles": "CC[N+](CC)(CC)CC", "Potency": "inactive"}, {"smiles": "Oc1cccc2cccnc12", "Potency": "inactive"}, {"smiles": "COc1ccccc1N", "Potency": "inactive"}, {"smiles": "CC(=O)O", "Potency": "inactive"}, {"smiles": "N#CS", "Potency": "inactive"}, {"smiles": "O=[N+]([O-])O", "Potency": "inactive"}, {"smiles": "CCCC[n+]1ccccc1", "Potency": "inactive"}, {"smiles": "C1CCC(NC2CCCCC2)CC1", "Potency": "inactive"}, {"smiles": "O=S(=O)(O)O", "Potency": "inactive"}, {"smiles": "CCCC[n+]1ccccc1C", "Potency": "inactive"}, {"smiles": "CCC[N+]1(C)CCCC1", "Potency": "inactive"}, {"smiles": "O=C(O)CC(O)(CC(=O)O)C(=O)O", "Potency": "inactive"}, {"smiles": "C=CCOC(Cn1ccnc1)c1ccc(Cl)cc1Cl", "note": "(centres undefined)", "Potency": "24.6 µM (active) and 21.9 µM (active) and 23.9 µM (active)"}, {"smiles": "CCCCn1cc[n+](C)c1", "Potency": "inactive"}, {"smiles": "CCCCn1cc[n+](C)c1C", "Potency": "inactive"}, {"smiles": "CCCCCC[n+]1ccccc1", "Potency": "inactive"}, {"smiles": "O=C(O)c1ccccc1O", "Potency": "inactive"}, {"smiles": "CCCC[n+]1cccc(C)c1", "Potency": "inactive"}]}, {"target": "Cytochrome P450 3A4 (Homo sapiens) (UniProt P08684)", "sequence (P08684 whole entry, looked up)": "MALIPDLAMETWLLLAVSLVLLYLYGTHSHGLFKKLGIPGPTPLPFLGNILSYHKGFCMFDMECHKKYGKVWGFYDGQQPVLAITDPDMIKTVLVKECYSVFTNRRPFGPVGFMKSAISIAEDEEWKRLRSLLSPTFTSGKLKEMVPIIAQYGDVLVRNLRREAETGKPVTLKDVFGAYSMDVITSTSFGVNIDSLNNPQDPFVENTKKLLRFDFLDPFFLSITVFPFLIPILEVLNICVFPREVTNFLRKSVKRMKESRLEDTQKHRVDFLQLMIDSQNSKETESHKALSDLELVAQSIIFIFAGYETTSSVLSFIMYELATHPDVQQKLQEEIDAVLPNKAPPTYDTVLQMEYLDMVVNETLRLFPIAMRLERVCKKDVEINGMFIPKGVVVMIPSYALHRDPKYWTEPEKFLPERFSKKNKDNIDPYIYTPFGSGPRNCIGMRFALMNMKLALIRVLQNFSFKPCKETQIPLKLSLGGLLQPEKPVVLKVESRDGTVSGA", "assay": "Cytochrome P450 Family 3 Subfamily A Member 4 (CYP3A4) small molecule antagonists: luciferase reporter qHTS assay (AID 1671201)", "details": "P450-Glo CYP3A4 enzyme, luciferin luminescence, 1 h; series mostly up to 115 µM; activity change, negative = inhibition: at the top concentration", "in_short": "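Inhibition of CYP3A4 is measured as loss of light: the enzyme converts a proluciferin substrate to luciferin, detected luminescently. Reaction ran 1 h at room temperature with NADPH regeneration after a 10 min compound preincubation.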", "values": [{"smiles": "Cc1cc(Cl)ccc1OCC(=O)O", "Potency": "inactive"}, {"smiles": "CCCC[n+]1ccc(C)cc1", "Potency": "inactive"}, {"smiles": "CCCCCCCCCCCCn1cc[n+](C)c1", "Potency": "80.3 µM (active) and inactive"}, {"smiles": "C[C@]12CCC(=O)C=C1CC[C@@H]1[C@@H]2CC[C@]2(C)C(=O)CC[C@@H]12", "Potency": "inactive"}, {"smiles": "O=C(O)COc1ccc(Cl)cc1Cl", "Potency": "inactive"}, {"smiles": "COc1ccc(N)cc1", "Potency": "inactive"}, {"smiles": "CN(C)[C@@H]1C(=O)C(C(N)=O)=C(O)[C@@]2(O)C(=O)C3=C(O)c4c(O)cccc4[C@@](C)(O)[C@H]3[C@H](O)[C@@H]12", "Potency": "inactive"}, {"smiles": "Nc1ccccc1", "Potency": "inactive"}, {"smiles": "CCCCCCCCn1cc[n+](C)c1", "Potency": "inactive"}, {"smiles": "CCCCCCn1cc[n+](C)c1", "Potency": "inactive"}, {"smiles": "CCCC[N+]1(C)CCCC1", "Potency": "inactive"}, {"smiles": "COc1ccccc1N", "Potency": "22.4 µM (active) and inactive and 28.3 µM (active)"}, {"smiles": "CCCC[n+]1ccccc1", "Potency": "inactive"}, {"smiles": "C1CCC(NC2CCCCC2)CC1", "Potency": "inactive"}, {"smiles": "CCCC[n+]1ccccc1C", "Potency": "inactive"}, {"smiles": "CCC[N+]1(C)CCCC1", "Potency": "inactive"}, {"smiles": "CCCCn1cc[n+](C)c1C", "Potency": "inactive"}, {"smiles": "CCCCCC[n+]1ccccc1", "Potency": "inactive"}, {"smiles": "CCCC[n+]1cccc(C)c1", "Potency": "inactive"}, {"smiles": "CCCCCCCCCCn1cc[n+](C)c1", "Potency": "inactive"}]}]}
